A selection: hits, their analogues and other compounds. The true share with any hit is near 2.3%.
USP1 inh = USP1/UAF1 (human) deubiquitinase inhibition; hit rate 0.23% among 390,000; recombinant USP1/UAF1, Ub-Rhodamine cleavage fluorescence; O94782; Potency, µM (series often up to 57.1 µM), inactives show at the top dose activity change, negative = inhibition, hits mostly inhibitors; further: potency means the concentration at half of the fitted maximal effect; nearly all actives have a fitted effect of over 60% in size
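USP1/UAF1 complex at 1 nM was preincubated with compound for 15 min at room temperature, then Ub-Rho substrate (150nM final) was added. Fluorescence (480/540 nm) was read kinetically, 6 reads every 60 seconds.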
Tau fluor cs = counter-screen for tau fibril formation inhibitors. tau K18 P301L Alexa594 fluorescence, heparin fibrillization. Potency, µM (top dose mostly 57.7 µM), without a hit: at the top dose activity change, negative = decrease. hit rate 0.93% among 280,000. AID 1463; further: potency means the concentration at half of the fitted maximal effect; nearly all actives have a fitted effect of over 55% in size
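Human tau K18 P301L (15 uM unlabeled, 0.24 uM Alexa 594-labeled) in 100 mM sodium acetate pH 7 with 20 uM heparin, 6 hr at 37 C. ThT 30 uM added, 1 hr ambient; Alexa 594 FP and total fluorescence read at 555/632 nm.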
Tau fibril FP = inhibitors of human tau fibril formation. P10636. K18 P301L tau heparin fibrillization, Alexa594 FP, 6 h. Potency, µM (series often up to 57.7 µM), without a hit: at the top dose activity, negative = inhibition, actives largely listed as inhibitors. hit rate 0.39% among 280,000; further: potency means the concentration at half of the fitted maximal effect; nearly all actives have a fitted effect of over 55% in size
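Steps: dispense K18 P301L tau (15 uM plus 0.24 uM Alexa 594 tracer, final) in pH 7 sodium acetate; add compound; add heparin (20 uM final); incubate 6 hr, 37 C; add ThT (30 uM final); after 1 hr ambient, read FP.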
Tau fibril ThT = inhibitors of human tau fibril formation, thioflavin T binding; P10636; hit rate 2.1% among 270,000; AID 1460; Potency, µM (series often up to 57.4 µM), for inactives: at the top dose activity, negative = inhibition, hits mostly inhibitors; recombinant tau K18 P301L (four-repeat tau fragment), heparin-induced fibrillization, ThT fluorescence; further: potency means the concentration at half of the fitted maximal effect; nearly all actives have a fitted effect of over 55% in size
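Heparin-induced fibrillization of the P301L-mutant K18 repeat-domain fragment of human tau was followed by ThT binding in quantitative high-throughput format.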
Coupling enz = counter-screen for Giardia aldolase inhibitors: coupling enzyme system; AID 2472; activity change, negative = inhibition, % at 58.2 µM, hits read low; coupling enzyme system counterscreen, AmpLite Red fluorescence; hit rate 0.67% among 290,000; in the data active means activity change below about -30%
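First, compound is pin-transferred into glyceraldehyde-3-phosphate coupling-enzyme reagent at 57.5 uM final and held 10 min at RT. Next, substrate, coupling system and AmpLite Red are added. After 20 min RT, fluorescence (525/598 nm) is read.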
An asterisk follows results filed as active; ? = inconclusive; · = no result given; [ ] = remark or other dose. Unless noted, the call rests on the fitted dose curve; in most records, active means well fitted curve in the direction sought with a large enough effect; inconclusive means small, poorly fitted or top-dose-only effect, or another doubt; inactive means no such curve, though single readings can be large; an effect the other way counts as inactive or inconclusive. On the % scale 0 is the no-effect control and ±100 the full control effect.

SMILES | USP1 inh | Tau fluor cs | Tau fibril FP | Tau fibril ThT | Coupling enz
c1ccc(N/N=C(\Cc2nc3ccccc3[nH]2)c2ccccc2)cc1 | -13.7% | 15.8µM*[quencher] | 1.1% | ? | 0.5
COc1ccc2c3c(cccc13)OC2=O | -18.5% | · | · | · | -4.8
O=C(Nc1cccc(Cl)c1)Nc1cccc(Cl)c1 | -14.0% | -21.6% | ? | -10.2% | -5.5
O=c1c2c(-c3ccccc3)csc2ncn1/N=C/c1cccc([N+](=O)[O-])c1O | -2.7% | -11.0% | -2.6% | 14.1µM* | 2.3
Cc1c(CN2CCCCC2)c(O)n(CCCO)c(=O)c1C#N | -24.6% | -13.7% | ? | ? | -30.5*
CCC(=O)Nc1nnc(S(=O)(=O)N2CCc3ccccc32)s1 | -4.1% | -29.7% | -9.5% | 17.8µM* | 3.3
COCCn1c(N)c(C(=O)NCC2CCCO2)c2nc3ccccc3nc21 (configuration not stated) | 25.1µM* | -17.0% | -9.9% | -10.0% | -34.8*
CCCN1Cc2cccc(C(=O)Nc3cc(C)cc(C)c3)c2C1=O | 3.0% | -8.3% | -3.6% | -6.1% | ·
COC(=O)CN1C(=O)N/C(=C/c2ccc(C)o2)C1=O | -19.8% | -9.6% | ? | ? | -11.2
COCCNC(=O)c1c(N)n(-c2cccc(C)c2)c2nc3ccccc3nc12 | -18.9% | -24.8% | ? | ? | -38.1*
Cc1ccc(-c2noc(COc3ccc(Br)c(C)c3)n2)cc1 | -5.1% | -12.6% | -11.0% | ? | ·
COc1ccc(C2/C=C\CN(C(=O)C3CC3)C(Cc3ccccc3)C(=O)N2Cc2ccc(F)cc2)cc1 (configuration not stated) | · | · | · | · | -0.2
CCOc1ccccc1CNS(=O)(=O)c1ccc2[nH]c(=O)ccc2c1 | -22.1% | -0.7% | -1.4% | 1.2% | ·
O=C1c2ccccc2C(=O)c2c(O)ccc(O)c21 | · | -27.6% | ? | ? | -16.9
O=C(C=Cc1ccccc1Cl)c1ccccc1 | -11.6% | · | · | · | ·
COc1ccccc1-c1cn[nH]c1-c1ccc(OCc2ccc(F)cc2)cc1O | -26.0% | 10µM*[quencher] | ? | -10.3% | -0.4
C=CCN1C(=O)N/C(=C/c2ccc(N3CCOCC3)o2)C1=O | · | -28.4% | ? | 7.94µM* | -12.4
CC1=NN(c2ccccc2)C(=O)/C1=C/c1ccc[nH]1 | -13.9% | -20.3% | -2.0% | 12.6µM* | -2.2
CCOC(=O)C1=C(C)N=c2s/c(=C\c3ccc(O)c([N+](=O)[O-])c3)c(=O)n2C1c1ccccc1OC (configuration not stated) | -12.2% | · | · | · | 5.2
CC1Cc2cc(S(=O)(=O)CCC(=O)Nc3cccc(F)c3)ccc2N1C(=O)C1CC1 (configuration not stated) | 1.2% | -8.6% | 0.1% | 1.4% | ·
O=S(=O)(Nc1ccc(O)c(Sc2nc3ccccc3s2)c1)c1cccc2ccccc12 | -24.1% | 0.1% | 1.7% | 5.3% | -3.7
C=CCN1C(=O)C2(NNc3ccccc3O2)c2ccccc21 (configuration not stated) | -4.2% | 12.6µM*[quencher] | 4.2% | 7.08µM* | -4.3
Cc1n[nH]c(C)c1N=Nc1ccc(Br)cc1 | -26.8% | -29.8% | -13.5% | 11.2µM* | 0.8
Cc1[nH]c2ccccc2c1/C=N\NC(=O)c1ccccc1Cl | -5.9% | · | · | · | ·
O=C(NC1CCCCC1)c1sc(=S)n2c1[nH]c(=O)c1ccccc12 | -19.0% | ? | 12.4% | 14.1µM* | 3.4
O=[N+]([O-])c1ccc(N2CCN(C(=S)Nc3ccccc3)CC2)cc1 | -22.3% | -2.5% | -13.0% | -17.2% | 2.3
CN1CCc2c(sc3c2C(=O)NC(c2ccc(-c4ccc(Cl)cc4)o2)N3)C1 (configuration not stated) | ? | ? | ? | 3.16µM* | -5.7
Cc1cc(Nc2ccccc2)nc(-c2ccccc2O)n1 | -24.8% | 11.2µM*[quencher] | 28.2µM* | ? | -2.4

Screening data: PubChem, National Center for Advancing Translational Sciences (NCATS)
